Reference: PubChem BioAssay (NCI)
The panel holds about 83,000 compounds, 20% with a hit somewhere; the sample as a whole holds those more often.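 Note: values are percent growth. 100 is the growth of untreated cells, values between 100 and 0 indicate rising inhibition; between -100 and 0 indicates cell death.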 Unmarked numbers belong to inactive results. Calls of active or inactive are those of the source. Rule for the calls: active = growth percent below 10; inactive = the rest.

system: LOX IMVI melanoma; experiment: NCI-60 one-dose screen, 48 h (100 = growth as untreated, 0 = no growth, -100 = all killed); conditions: 10 µM unless noted

| Compound | growth |
| --- | --- |
| NC(=O)c1c(NC(=O)c2ccc(Cl)cc2)sc2c1CCC(=O)C2 | 56.5% |
| Nc1c(C(=O)Nc2cccc3ncccc23)sc2nc3c(cc12)C(=O)CCC3 | 55% |
| CCOC(=O)c1c2c(n3c1NCC3)-c1ccccc1C2=O | 97.9% |
| CCCC(O)Cn1ncc(C(=O)OCC)c1NC(=O)NCc1cccc(F)c1 (stereo not given) | 92.7% |
| O=C(CCC(=O)c1nc2ncccc2[nH]1)NN1C(=O)CSC1c1ccc(Cl)cc1 (stereo not given) | 91.4% |
| COc1ccc2nc(Cl)c(/C=C/C(=O)c3ccc(NC(=O)CSc4nnc(-c5ccc(Cl)c(Cl)c5)n4-c4ccccc4)cc3)cc2c1 | 97.6% |
| CS(=O)(=O)Nc1cncc(-c2ccc3ncnc(Nc4ccc(F)c(Cl)c4)c3c2)c1 | 28.3% |
| Cc1ccc(-c2nc(C#N)c(S(=O)(=O)NCCO)o2)cc1 | 46.4% |
| O=C1OCC2=C1C(c1cccc(C(F)(F)F)c1)c1cc3c(cc1N2CCO)OCO3 (stereo not given) | 40.6% |
| CCN1C(=S)N(CC)C2C1NC(=S)N2/N=C/C=C/c1ccccc1OC (stereo not given) | 19% |
| O=C(O)c1cccc(N/C=C/C(=O)c2cc3cc(Br)ccc3oc2=O)c1 | 97.9% |
| CC12CCC(/C(=C/NNc3ccc([N+](=O)[O-])cc3[N+](=O)[O-])C1=O)C2(C)C (stereo not given) | 56.5% |
| S=c1[nH]c2cc(Cl)ccc2o1 | 103% |
| CC(C)CSc1oc(-c2ccccc2)nc1S(=O)(=O)c1ccccc1 | 96.1% |
| C#CCOc1cccc(-c2ncc3cc(NC(=O)CCl)ccc3n2)c1 | -50.4% (active) |
